Source: PubChem BioAssay (NCATS)
Several values for one entry are separate records, joined by “and”; a condition that tells them apart may be missing. Equal values may be shown once. Inconclusive results are not listed. Unless noted, the call rests on the fitted dose curve; in most records, active means well fitted activation curve with a large enough effect; inconclusive means small, poorly fitted or top-dose-only effect; inactive means flat fitted curve, though single readings scatter.

Assay: Confirmation and Secondary Assay for Modulators of Hemoglobin Beta Chain Splicing at IVS2 654 locus (AID 910);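 further: HeLa cells stably carrying EGFP split by mutant beta-globin IVS2-654 intron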
Details: HeLa EGFP-654 splicing reporter, GFP fluorescence, 48 h; series mostly up to 46.1 µM; activation (splicing correction): at the top concentration
Outline: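 HeLa cells stably expressing EGFP interrupted by β-globin IVS2-654 intron, seeded overnight in Opti-MEM/2% FCS, then treated 2 days at 37 °C. Restored splicing read as total peak GFP intensity per well by laser scanning cytometry (488 nm excitation, 500–520 nm emission); 500 nM antisense PNA as control.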
Further: % of control where 0% means no effect.

Activation (splicing correction), inactive:
CN1C2CC(OC(=O)C(CO)c3ccccc3)C[C@@H]1[C@H]1OC21 (stereo partly specified) 3.6%
CC(CCC(=O)O)C1CCC2C3CC[C@H]4CC(O)CC[C@@]4(C)C3CC[C@@]12C (stereo partly specified) -6.74%
COc1cc2c(cc1OC)C1C(=O)c3c(O)cc4c(c3OC1CO2)C=CC(C)(C)O4 (stereo unspecified) -7.82%
Nc1ncn(C2OC(CO)C(O)C2O)c(=O)n1 (stereo unspecified) -5.89%

Assay: qHTS Assay for Identification of Small Molecule Agonists for Hypoxia Response Element Signaling Pathway (AID 914; active means well fitted activation curve with a large enough effect in the signal ratio, with a control signal flat, not every such curve was filed as active; the % refers to the signal ratio)
Details: ME-180 (cervical carcinoma) HRE-bla reporter, beta-lactamase ratio, CoCl2, 17 h; hits give high values
Outline: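 In Opti-MEM containing 0.5% dialyzed FBS and 10 mM HEPES, ME-180 HRE-bla cells received a compound titration and EC50 CoCl2. They were incubated 17 hours, then CCF4-loaded 2.5 hours at room temperature before ratio reading.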

activation, inactive:
CSCC[C@@H]1NC(=O)C/C=C\[C@@H](C)COC(=O)[C@@H](C)COC1=O -8.61%
C/C(CCN1CCCc2nc(C)c(C)cc21)=N\O[C@@H](C)c1cn([C@@H]2COC[C@@H]2O)nn1 8.15%
CSCC[C@@H]1NC(=O)C/C=C\[C@@H](C)COC(=O)[C@H](C)COC1=O 5.76%
COC(=O)C/C=C\[C@@H](C)[C@H]1C=C[C@H](O)[C@@H](CO)O1 10.7%
CC(C)C(=O)N[C@H]1CCCN1C(=O)/C=C\c1ccccc1 4.87%
CCN1C(=O)[C@H]2[C@@H]3[C@H](O)[C@H](O)CC(=O)[C@H]3CC[C@H]2C1=O -3.64% and -8.67%
CC(C)[C@@H](OCc1ccccc1)[C@H](C)/C=N\OC[C@@H](C)[C@H](OCc1ccccc1)C(C)C -1.89%
COC(=O)C(C(=O)OC)[C@@H]1CCCC(=O)C1 -2.41%
O=C1C=C[C@@H](O)[C@H]2[C@@H]3C(=O)N(C[C@@H]4CCCO4)C(=O)[C@@H]3CC[C@H]12 -2.79%
CC(C)=CCC/C(C)=C/CO/N=C1/C[C@@H](O)[C@@H](O)[C@@H]2[C@@H]3C(=O)N(c4cccc(Oc5ccccc5)c4)C(=O)[C@H]3CC[C@@H]12 6.84%
O=C(N/N=C1/C[C@@H](O)[C@@H](O)[C@@H]2[C@@H]3C(=O)N(c4cccc(Oc5ccccc5)c4)C(=O)[C@H]3CC[C@@H]12)OCc1ccccc1 -0.0366%
CC(C)[C@H](NC(=O)OC(C)(C)C)[C@@H](O)CC(=O)C(C)(C)C 3.44%
Cc1ccc2nc3nc4ccc[nH]c4cc3c2c1 -21.2%
C[C@H](c1ccccc1)N1C(=O)[C@H]2[C@@H]3[C@H](O)[C@H](O)CC(=O)[C@H]3CC[C@H]2C1=O 0.807%
COc1ccc(COC(=O)N/N=C2/C[C@@H](O)[C@@H](O)[C@@H]3[C@@H]4C(=O)N(Cc5ccc6c(c5)OCO6)C(=O)[C@H]4CC[C@@H]23)cc1 0.811%
CCN1C(=O)[C@H]2[C@H]3[C@H](O)[C@H](O)C/C(=N/OCc4ccccc4)[C@@H]3CC[C@@H]2C1=O -12.3%
CCN1C(=O)[C@H]2[C@H]3[C@H](O)[C@H](O)C/C(=N/OCc4ccccc4)[C@H]3CC[C@@H]2C1=O 7.18%
CCc1cc2c(nc1CC)CCN(CC/C(C)=N/OC[C@@H](O)[C@@H]1O[C@@H]3OC(C)(C)O[C@@H]3[C@H]1O)C2 -8.78%
COC(=O)C/C=C\[C@@H](C)[C@@H](/C=N\O[C@@H](C)CN1CCCc2nc(C)c(C)cc21)NS(=O)(=O)c1ccc(C)cc1 4.52%
CO[C@H]1COC(=O)[C@H](C)COC(=O)[C@H](C)NC(=O)C/C=C\[C@H]1C 5.98%
C#CCCCO/N=C1/C[C@@H](O)[C@@H](O)[C@@H]2[C@@H]3C(=O)N(c4cccc(Oc5ccccc5)c4)C(=O)[C@H]3CC[C@@H]12 -6.82%
c1ccc([C@H]2NCCc3c2[nH]c2ccccc32)cc1 -22.5%
CC(C)=CCC/C(C)=C/CO/N=C1/C[C@@H](O)[C@@H](O)[C@@H]2[C@@H]3C(=O)N(c4cccc(Oc5ccccc5)c4)C(=O)[C@H]3CC[C@H]12 7.14%
CO[C@H]1COC(=O)[C@@H](C)COC(=O)[C@H](C)NC(=O)C/C=C\[C@H]1C -4.15%
O=C(N/N=C1/C[C@@H](O)[C@@H](O)[C@@H]2[C@@H]3C(=O)N(c4cccc(Oc5ccccc5)c4)C(=O)[C@H]3CC[C@H]12)OCc1ccccc1 9.49%
CC(C)CO/N=C1/C[C@@H](O)[C@@H](O)[C@@H]2[C@@H]3C(=O)N(C4CCCCC4)C(=O)[C@H]3CC[C@@H]12 -7.25%
COc1ccc(COC(=O)N/N=C2/C[C@@H](O)[C@@H](O)[C@@H]3[C@@H]4C(=O)N(Cc5ccc6c(c5)OCO6)C(=O)[C@H]4CC[C@H]23)cc1 -9.34%
